Pol beta inh – qHTS Assay for Inhibitors of DNA Polymerase Beta. Pol beta primer extension/strand displacement, fluorescence kinetic. Potency, µM (highest dose often 114 µM), hits mostly inhibitors. actives 1.3% (n = 340,000). P06746
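Preincubation: enzyme (10 nM) with compound, 15 min, RT. Reaction: substrate added to 50 nM final. Reads: 0 and 10 min. Analysis: normalized, Hill fit.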
Pol kappa inh – qHTS for Inhibitors of Polymerase Kappa; AID 588579, 2011; Potency, µM (titrated, usually from 107 µM), actives largely listed as inhibitors; DNA polymerase kappa (Homo sapiens), Q9UBT6; actives 0.53% (n = 400,000); purified Pol kappa, fluorescent DNA synthesis assay, 10 min
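Inhibition of 10 nM Pol kappa is measured by a fluorescent read-out at 0 and 10 min following addition of 50 nM substrate (final), with a 15-min room-temperature compound preincubation.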
PI5P4Ka inh – qHTS for Inhibitors of phosphatidylinositol 5-phosphate 4-kinase (PI5P4K); Phosphatidylinositol 5-phosphate 4-kinase type-2 alpha (Homo sapiens), P48426; PI5P4Kalpha enzyme, ADP-Glo luminescence, 60 min; hits give low values; max response, %; actives 1.2% (n = 330,000); active means max response of -50% or lower; inconclusive means between -30% and -50%; inactive means -30% or higher; further: value at the top dose of about 77 µM
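ADP-Glo luminescence end-point after a 60 min room-temperature kinase reaction. PI5P4Kalpha and substrate in HEPES pH 7.4 buffer with EGTA, 0.1% CHAPS and 5% DMSO; ATP at 5 microM final.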
POLI inh – qHTS for Inhibitors of Polymerase Iota. actives 1% (n = 390,000). DNA polymerase iota (Homo sapiens), Q9UNA4. AID 588590, 2011. Pol iota fluorescent replication assay, 10 min. Potency, µM (doses to about 115 µM), usual class: inhibitors
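Pol iota at 10 nM preincubated 15 min with compounds at room temperature; reaction started with fluorescent substrate, 50 nM final. Fluorescence read kinetically at 0 and 10 min; buffer-only wells as negative control.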
FEN1 inhibitor – qHTS Assay for the Inhibitors of Human Flap endonuclease 1 (FEN1); P39748; Recombinant FEN1 flap cleavage, fluorescence, 15 min; Potency, µM (top dose mostly 114 µM), actives largely listed as inhibitors; actives 0.35% (n = 390,000); AID 588795, 2011; further: nearly all actives have a fitted effect of over 65% in size
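Concentration–response screening of FEN1 (10 nM): 15 min compound preincubation at room temperature, reaction started with 50 nM substrate and read at 0 and 15 min. Corrected, normalized data were fitted by a four-parameter Hill equation.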
POLH inh – qHTS for Inhibitors of Polymerase Eta | actives 1.2% (n = 390,000) | Potency, µM (titrated, usually from 114 µM), hits mostly inhibitors | recombinant Pol eta, fluorescent DNA replication assay | DNA polymerase eta (Homo sapiens), Q9Y253 | AID 588591, 2011
Target sequence (Q9Y253 whole entry, looked up): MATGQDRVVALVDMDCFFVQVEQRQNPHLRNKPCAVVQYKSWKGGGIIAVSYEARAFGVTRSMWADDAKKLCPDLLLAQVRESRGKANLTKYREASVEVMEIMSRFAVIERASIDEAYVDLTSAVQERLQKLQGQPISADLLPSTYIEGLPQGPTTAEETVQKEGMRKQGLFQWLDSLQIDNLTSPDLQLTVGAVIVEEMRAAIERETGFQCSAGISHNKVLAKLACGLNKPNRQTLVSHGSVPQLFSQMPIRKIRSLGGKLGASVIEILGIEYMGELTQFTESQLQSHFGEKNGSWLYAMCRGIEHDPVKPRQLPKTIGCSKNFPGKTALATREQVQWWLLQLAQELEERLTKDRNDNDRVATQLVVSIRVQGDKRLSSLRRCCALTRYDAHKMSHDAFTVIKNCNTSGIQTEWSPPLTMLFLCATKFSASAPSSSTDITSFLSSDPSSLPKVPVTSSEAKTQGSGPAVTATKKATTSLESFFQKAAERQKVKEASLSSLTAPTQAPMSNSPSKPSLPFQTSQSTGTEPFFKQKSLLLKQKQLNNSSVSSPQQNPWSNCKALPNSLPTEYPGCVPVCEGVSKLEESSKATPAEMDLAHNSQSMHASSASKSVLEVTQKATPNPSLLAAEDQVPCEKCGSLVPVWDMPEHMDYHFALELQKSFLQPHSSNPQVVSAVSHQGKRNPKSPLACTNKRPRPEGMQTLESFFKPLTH
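Fluorescent replication assay: 50 nM final substrate added after a 15 min room-temperature compound preincubation with 10 nM enzyme. Signal taken at 0 min and again at 10 min.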
Each line names hits and unclear results; the compound was inactive in the other large screens. Rows were chosen to be rich in hits. Some 2.8% of all compounds tested hit in one or more screens of this group. Unless noted, the call rests on the fitted dose curve; in most records, active means well fitted curve in the direction sought with a large enough effect; inconclusive means small, poorly fitted or top-dose-only effect, or another doubt; inactive means no such curve, though single readings can be large; an effect the other way counts as inactive or inconclusive.

C/C(=N\NC(=O)c1ccccc1O)c1c(O)n(Cc2ccccc2)c(=O)[nH]c1=O	PI5P4Ka inh -71
Cc1cccc(N2C(=O)NC(=O)/C(=C\C=C\c3ccco3)C2=O)c1	Pol beta inh inconclusive, POLI inh 13µM, FEN1 inhibitor inconclusive, POLH inh inconclusive
O=C(O)Cn1cc(/C=C2\C(=O)NC(=O)N(c3ccc(Cl)cc3)C2=O)c2ccccc21	POLI inh inconclusive, FEN1 inhibitor inconclusive, POLH inh inconclusive
Cc1ccc(N2C(=O)NC(=O)/C(=C\C=C\c3ccco3)C2=O)cc1	Pol beta inh inconclusive, POLI inh 18µM, FEN1 inhibitor inconclusive, POLH inh 50µM
CC(C)CCC(=O)OC1CCC2C3CCC4=CC(=O)CC[C@]4(C)C3CC[C@]12C (some centres undefined)	none (no result: Pol beta inh, PI5P4Ka inh, POLI inh, FEN1 inhibitor, POLH inh)
CC(=O)OCC1=C[C@H]2[C@@H]3C(C)(C)[C@]3(OC(=O)Cc3ccccc3)C[C@@H](C)[C@]2(O)[C@@H]2C=C(C)C(=O)[C@@]2(O)C1	none (no result: Pol beta inh, PI5P4Ka inh, POLI inh, FEN1 inhibitor, POLH inh)
CC/C(CC(c1ccccc1)c1c(O)c2ccccc2oc1=O)=N\NC(N)=S (centres undefined)	Pol beta inh inconclusive, Pol kappa inh inconclusive, POLI inh inconclusive, POLH inh 28µM
O=C1C=CC(=O)C=C1	Pol beta inh inconclusive, POLI inh inconclusive, FEN1 inhibitor inconclusive, POLH inh inconclusive
C[C@@H]1O[C@@H](O[C@H]2C[C@@H](O)[C@]3(CO)[C@H]4[C@H](O)C[C@]5(C)[C@@H]([C@@H]6COC(=O)C6)CC[C@]5(O)[C@@H]4CC[C@]3(O)C2)[C@H](O)[C@H](O)[C@H]1O	none (no result: Pol kappa inh, PI5P4Ka inh, FEN1 inhibitor)
CN(C)c1ccc(/C=C/C=C2/C(=O)NC(=O)N(c3ccccc3)C2=O)cc1	PI5P4Ka inh -78, POLI inh inconclusive, FEN1 inhibitor inconclusive, POLH inh inconclusive
O=C1C(=O)c2cccc3cccc1c23	none
O=C1NC(=O)N(c2ccc3c(c2)OCO3)C(=O)/C1=C/c1ccc(N2CCCC2)o1	POLI inh inconclusive, POLH inh inconclusive
CCOCCSc1nc2c(c(-c3cccs3)c1C#N)CC/C2=C/c1cccs1	Pol beta inh inconclusive
Cn1cc(/C=C2\C(=O)NC(=O)N(c3ccccc3)C2=O)c2ccccc21	POLI inh inconclusive, POLH inh 25µM
CC1[C@H]2Cc3ccc(O)cc3[C@]1(C)CCN2C (some centres undefined)	none (no result: Pol beta inh)
N#C/C(=C/c1ccc(O)c(O)c1)C(N)=S	Pol kappa inh 1.7µM (no result: Pol beta inh, PI5P4Ka inh, POLI inh, FEN1 inhibitor, POLH inh)
COc1ccc(Cc2c(O)[nH]c(=S)[nH]c2=O)cc1	PI5P4Ka inh -56
N#C/C(=C\c1ccc(O)c(O)c1)C(=O)NCCCNC(=O)/C(C#N)=C/c1ccc(O)c(O)c1	Pol beta inh 0.13µM, Pol kappa inh 0.3µM, POLI inh 0.11µM, POLH inh 0.11µM (no result: PI5P4Ka inh, FEN1 inhibitor)
O=C1C=CC(=O)C(Cl)=C1	Pol kappa inh 16µM (no result: Pol beta inh, PI5P4Ka inh, POLI inh, FEN1 inhibitor, POLH inh)
C[C@H](CCC(=O)O)[C@H]1CC[C@@H]2[C@@H]3[C@@H](O)C[C@H]4C[C@@H](O)CC[C@@]4(C)[C@H]3CC[C@@]21C	none (no result: Pol beta inh, PI5P4Ka inh, POLI inh, FEN1 inhibitor, POLH inh)
CC1CCN(S(=O)(=O)c2ccc(NN=C(C#N)C#N)cc2)CC1	none (no result: Pol kappa inh, PI5P4Ka inh, POLI inh, FEN1 inhibitor, POLH inh)
Cc1cccc(N2C(=O)NC(=O)/C(=C/c3ccc([N+](=O)[O-])o3)C2=O)c1	Pol beta inh 5.6µM, Pol kappa inh 8.9µM, PI5P4Ka inh -78, POLI inh 3.2µM, FEN1 inhibitor 20µM, POLH inh 2.5µM
CCOC(=O)C1=Nc2ccccc2/C1=C\c1c(O)n(C)c(=O)n(C)c1=O	PI5P4Ka inh -64, POLI inh inconclusive
C/C(=N\NC(=O)c1ccccc1)c1c(O)n(C2CCCCC2)c(=O)[nH]c1=O	PI5P4Ka inh -51
COc1cc(/C=C2\C(=O)NC(=O)N(c3ccccc3)C2=O)c([N+](=O)[O-])cc1OC	none
C=C(C)C1CCC(C)=CC1c1c(OC)cc(C)cc1OC (centres undefined)	none (no result: Pol beta inh, PI5P4Ka inh, POLI inh, FEN1 inhibitor, POLH inh)
COC(=O)[C@]1(C)CC[C@@]2(C)CC[C@@]3(C)C4=CC=C5C(=CC(=O)C(O)=C5C)[C@@]4(C)CC[C@@]3(C)C2C1 (some centres undefined)	none (no result: Pol beta inh, PI5P4Ka inh, POLI inh, FEN1 inhibitor, POLH inh)
COc1ccc(CN2C(=O)NC(=O)/C(=C/c3ccc([N+](=O)[O-])o3)C2=O)cc1	Pol beta inh 6.3µM (no result: Pol kappa inh, PI5P4Ka inh, POLI inh, FEN1 inhibitor, POLH inh)

Source: PubChem BioAssay (National Center for Advancing Translational Sciences (NCATS))
